# From PubChem BioAssay
# Tgondii IFNg: blocks Toxoplasma gondii growth in the presence of IFN-gamma; Toxoplasma gondii growth in IFN-gamma-treated host cells; active compounds read low; 69,000 tested, 3.8% active; AID 1259416; activity change, negative = inhibition, % (concentration not given with the values); in the data active means activity change below about -70%, passing the limit was not always enough;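 further: host cells are HeLa cells infected with Toxoplasma gondii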
# Hits are given with their value; - = inactive; ! = a repeat was not active. The full list was thinned out, with hits kept by preference.
SMILES,Tgondii IFNg
O=c1oc2ccccc2n1C1CCCN(CC2=Cc3ccccc3OC2)C1 (configuration not stated),-
Cc1cc(C2CCCN2C(=O)c2cc(C(F)(F)F)nn2C)on1 (configuration not stated),-
COc1ccc2c(c1)NC1(CCN(S(=O)(=O)c3cc(C)ccc3C)CC1)c1cccn1-2,-
CCOc1cccc(CC(=O)N2CCc3c([nH]c4ccccc34)C2c2ccc(Cl)cc2)c1OCC (configuration not stated),-
CCC(CC)n1ncc(C)c1NC(=O)CCc1c(C)[nH]c2ccccc2c1=O,-
COc1ccccc1CNC(=O)Cn1c(=O)ccc2cc(S(=O)(=O)N3CCC(C)CC3)ccc21,-
N#Cc1c(=O)[nH]c(O)c2c(=N)oc3ccc(Cl)cc3c12,-
COc1cccc(-c2nnc(SCC(=O)O)n2-c2ccccc2C)c1,-
CCCCCCCCCc1nc2c(=O)[nH]c3ccccc3c2o1,-
CCCCN(C)Cc1ccc(C(=O)Nc2c(C)noc2C)cc1,-
Clc1cc2c(cc1-c1nccn1-c1ccc(Oc3nn[nH]n3)cc1)OCO2,-
COc1cccc(-c2nc3c(s2)CN(S(=O)(=O)c2ccc(F)cc2)CC3)c1,-79
CN(C(=O)c1ncn2c1CN(CC1CC1)S(=O)(=O)c1ccccc1-2)c1ccccc1,-105
S=C(CCC(=S)Nc1ccc(Cl)cc1)Nc1ccc(Cl)cc1,-
CS(=O)(=O)N1CCC2(CC1)CC(NCc1cccs1)c1ccccc12 (configuration not stated),-94.0
CC(CCc1ccco1)NS(=O)(=O)NCc1ccccc1 (configuration not stated),-
O=C(/C=C/c1ccccc1)NC(=O)c1ccccc1O,-
CCOC(=O)c1c(NC(=O)c2ccccc2)sc(C(=O)Nc2ccccc2)c1C,-
CC(Cc1ccco1)NC(=O)c1nc(Nc2ccc(F)cc2)c2ccccc2n1 (configuration not stated),-
O=C(N1CCOCC1)N1CCc2ncnc(-c3ccccc3)c2CC1,-
O=S(=O)(c1ccc(F)cc1F)n1nccc1-c1ccc(-c2ccc(F)cc2F)o1,-111
O=C(CCN1CCN2CCCCC2C1)N1c2ccccc2Sc2ccc(Cl)cc21 (configuration not stated),-
O=C(O)c1ccc(NS(=O)(=O)c2cccc(C(=O)O)c2)cc1,-
O=c1[nH]c2cc3c(cc2cc1CN(CCO)Cc1nnnn1Cc1ccccc1)OCCO3,-82
NC1=Nc2ccc(Cl)cc2C1(O)c1ccccc1 (configuration not stated),-97
SMILES,Tgondii IFNg
CC(C)(C)S(=O)(=O)c1ccc(NCCc2c[nH]c3ccccc23)nn1,-
CCOC(=O)C1CCN(c2nc(-c3ccc(OC)cc3)nc3ccccc23)CC1,-
CC(=O)N1CC(=O)N(c2ccccc2)CC12CCN(C(=O)C1CCOCC1)C2 (configuration not stated),-
O=C(Nc1ccc(OC(F)(F)F)cc1)OCc1ccc(C#Cc2ccccc2)s1,-83
CN(Cc1cnc2c(-c3ccccc3)cnn2c1)Cc1cccc2ncccc12,-
CCC(=O)Nc1ccc2c(c1)CCC(=O)N2CC(C)C,-
COc1ccc2c(c1)c1c(n2Cc2ccccc2)CCCC1,-
COc1ccc(-c2cc(=O)c3c(O)cc(O)cc3o2)cc1O,-
C=CCn1ncc(CN(C)Cc2nc3ccccc3[nH]2)c1C,-
O=C(O)Cn1c2c(c3ccccc31)CCC2,-92
OC[C@H]1O[C@@H](n2cnc3c(NCc4ccco4)ncnc32)[C@H](O)[C@@H]1O,-83
Cc1nc(-c2ccc(Cl)cc2)sc1CCNC(=O)c1ccc(F)cc1,-
Cc1ccncc1C(=O)N1CCOc2c(O)cc(-c3cccc(Cl)c3)cc2C1,-
COc1ccc(C(=O)O)cc1CN1CCOCC1,-
CC1CCN(S(=O)(=O)c2ccc3c(c2)CCC(=O)N3CC(=O)Nc2ccc(F)cc2)CC1,-
Cc1ccc(CN(C)C(=O)[C@@H](O)Cc2ccccc2)o1,-
CC(=O)Nc1ccc(NC(=O)CN2C(=O)CCc3cc(S(=O)(=O)N4CCCCC4C)ccc32)cc1 (configuration not stated),-
COc1cncc(C(=O)Nc2cc(F)ccc2Cl)c1,-
Cc1ccc(C(=O)NCCSCc2ccccc2Cl)cc1,-
O=c1cc(-c2ccccc2)oc2cc(O)c(O)c(O)c12,-77!
Cc1ccc(CSc2ccc(-c3sc(-c4ccc(F)cc4)nc3C)nn2)cc1,-
Cc1ccc2[nH]cc(CCN3CC(C(=O)NC4CCCCC4)CC3=O)c2c1 (configuration not stated),-
COc1ccc(-c2csc(N3N=C(c4ccccc4)CC3=O)n2)cc1,-
O=c1[nH]cnc2c1ncn2[C@@H]1O[C@H](CO)[C@@H](O)[C@H]1O,-
CC(C)C(=O)c1nc2c(s1)CCCN2c1ncccn1,-
SMILES,Tgondii IFNg
C1CC(CN2CCC3(CCCN3CC3CC3)CC2)C1,-
Cc1ccc(C(=O)NCCc2sc(-c3ccc(C)cc3)nc2C)cc1,-
Cc1nccn1CCN(C)c1nc(-c2ccc(Cl)cc2)nc2c1CNC2,-
CCc1nc(OCC(=O)Nc2ccc(C(C)C)cc2)c2ccccc2n1,-
Cc1ccc(C)c(S(=O)(=O)N2CCC3(CC2)c2ncc(-c4cccc(F)c4)n2CCN3C)c1,-
CCc1cnc(-c2c[nH]c3ccc(C)cc23)nc1,-
CC(=O)N(Cc1cccc(F)c1)C[C@@H]1[C@@H](c2ccccc2)[C@@H](CO)N1C(C)=O,-
CCOCC(=O)NCCc1sc(-c2ccc(Cl)cc2)nc1C,-
CC1=C(C(=O)NCc2cccnc2)C2(CCN(S(=O)(=O)c3cccs3)CC2)OC1=O,-
COC(=O)C1=C(C)NC(C)=C(C(=O)O[C@H]2CCN(Cc3ccccc3)C2)[C@H]1c1cccc([N+](=O)[O-])c1,-
Cc1oc(-c2cccc(Cl)c2)nc1CN1CCOC(CCO)C1 (configuration not stated),-
Clc1cc2c(c(CSc3ccccc3C3=NCCCN3)c1)OCOC2,-
COc1cc2c(cc1OC)C(Nc1ccc(I)cc1)=NC1(CCCC1)C2,-98
Cc1ccc(C(=O)Nc2ccc3c(c2)CCC(=O)N3CC(C)C)c(C)c1,-
Cc1ccccc1CC(=O)N1CCC2(CC1)NC(=O)c1ccc(F)cc1N2C,-
Cn1c(CN2C[C@@H](c3ccccc3F)[C@@]3(CCCCC(=O)N3)C2)nc2ccccc21,-
Cc1ccc(Sc2cccc3nc(N)nc(N)c23)cc1,-108
CC[C@@]1(O)C(=O)OCc2c1cc1n(c2=O)Cc2cc3c([N+](=O)[O-])cccc3nc2-1,-79.8
CCN1C(=O)CCc2cc(NC(=O)c3ccc4c(c3)OCO4)ccc21,-87
CCCC(C)c1nnc(NC(=O)Cc2ccc3c(c2)NC(=O)CO3)s1 (configuration not stated),-
O=C(Nc1ccc(Cl)cc1)c1csnn1,-
COCc1c(C(=O)N2CCc3c(ncnc3N3CCOCC3)C2)noc1C,-
Cc1ccsc1[C@@H]1CCN(C(=O)c2ccc(-n3cnnc3)cc2)C[C@H]1O,-81
CCOc1ccc(NC(=O)C2=C(C)C(=O)OC23CCN(Cc2ccccc2)CC3)cc1,-
CCO[C@H]1CC[C@@H]2[C@@H]1OCCN2C(=O)c1ccc2ccccc2c1,-
NCC(=O)Nc1ccc(-c2cccc(C(F)(F)F)c2)cc1F,-
CC1=CC[C@@H]2CN(C(=O)c3ccn4nnnc4c3)C[C@@H]2C1,-
CC(/C=C1\SC(=O)N(CCCC(=O)O)C1=O)=C\c1ccccc1,-82
